The text below walks through data of PubChem BioAssay (NCATS).

Unmarked numbers belong to inactive results. Inconclusive results are not listed. The source made the active and inactive calls. Unless noted, calls come from the whole dose curve; as a rule, active = well fitted curve in the direction sought with a large enough effect; inconclusive = small, poorly fitted or top-dose-only effect, or another doubt; inactive = no such curve, though single readings can be large; an effect the other way counts as inactive or inconclusive. Where only a bound is given, the exact number is not on record here.

The target in test [1] is Tumor susceptibility gene 101 protein (Homo sapiens) (UniProt Q99816). Kind of test: qHTS Assay for Iinhibitors of HIV-1 Budding by Blocking the Interaction of PTAP/TSG101: Hit Validation (AID 651600). Note: potency is the fitted concentration of half-maximal effect; nearly all actives have a fitted effect of over 70% in size. In short, it runs like this:
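Fluorescence polarization binding assay: Tsg101 binding domain (10 uM) mixed with compounds and FITC-labeled PTAP peptide (50 nM) in HEPES pH 7.5, 0.15 M NaCl, 0.01% Tween 20, EDTA, TCEP; 20 min at r.t.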
Background: qHTS replaces the single test concentration by a dilution series.

For test [2], the target named is Rap guanine nucleotide exchange factor 3 (Homo sapiens) (UniProt O95398). Kind of test: Confirmatory qHTS for antagonist of cAMP-regulated guanine nucleotide exchange factor 3 (EPAC1) (AID 1645880).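 Note: plate controls were DMSO only for no effect and full effect of the ATA control for full effect; nearly all actives have a fitted effect of over 55% in size.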 As to conditions: EPAC1 Rap1B-BODIPY-GDP exchange, fluorescence; activity, negative = inhibition: at 115 µM (top of the series). A digest of the protocol: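 Nucleotide exchange uses 100 nM EPAC1, 250 nM RAP1B-BODIPY-GDP and 50 uM GDP, with compounds in a concentration-titration series. After 5 min at room temperature, fluorescence (480 nm ex/540 nm em) is read every 5 min for 30 min. Data are normalized to control ATA and DMSO.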

The target is the same in test [3]. Kind of test: Confirmatory qHTS for agonist of cAMP-regulated guanine nucleotide exchange factor 3 (EPAC1) (AID 1645881).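 For activation: EPAC1 catalysed release of BODIPY-GDP from Rap1B seen as fluorescence loss.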 Note: nearly all actives have a fitted effect of over 75% in size. Note: potency is the fitted concentration of half-maximal effect.
In test [4] the target is Rap guanine nucleotide exchange factor 4 (Homo sapiens) (UniProt Q8WZA2). As to the kind of experiment: Confirmatory qHTS for agonist of cAMP-regulated guanine nucleotide exchange factor 4 (EPAC2) (AID 1645884). For activation: % is set by controls: 0 for no effect and ±100 for the full control effect. Note: nearly all actives have a fitted effect of over 65% in size. Note: potency is the fitted concentration of half-maximal effect.
Test [5] has the same target. Kind of test: Confirmatory qHTS for antagonist of cAMP-regulated guanine nucleotide exchange factor 4 (EPAC2) (AID 1645885). Note: % is set by controls: 0 for no effect and ±100 for the full control effect; nearly all actives have a fitted effect of over 25% in size.
In test [6] the target is Rap guanine nucleotide exchange factor 3 (Homo sapiens) (UniProt O95398). Kind of test: Counterscreen qHTS for agonist of cAMP-regulated guanine nucleotide exchange factor 3 (EPAC1) (AID 1645889). Note: potency is the fitted concentration of half-maximal effect; nearly all actives have a fitted effect of over 40% in size. In short, it runs like this: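 Rap1B–BODIPY-GDP (250 nM) with 50 uM GDP; compounds pin-transferred to 9.74 nM–152 uM final (activator) or from 7.32 nM upwards (inhibitor). Fluorescence Ex/Em 480/540 nm read at 5 and 30 min, then after adding cAMP or buffer, at room temperature.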
(In general: The purpose of a counterscreen is to sort out artefacts and off-target activity.)

The target of test [7] is Lysosomal acid glucosylceramidase (Homo sapiens) (UniProt P04062). As to the kind of experiment: Glucocerebrosidase-p2 (AID 348; in the data active = potency below about 10 µM; note: potency is the fitted concentration of half-maximal effect). To be noted: purified GBA, blue fluorogenic substrate, 40 min. In short, it runs like this:
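Compounds titrated from 0.6 nM upwards against 0.2 nM enzyme in pH 5.9 citric acid/KH2PO4, taurocholate, tween-20; blue fluorogenic substrate 80 uM, 40 min room temperature, stopped and read Ex 365/Em 440 for AC50.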

Test [8] deals with Cytochrome P450 1A2 (Homo sapiens) (UniProt P05177). Kind of test: p450-cyp1a2 (AID 410; calls by dose curve; note: potency is the fitted concentration of half-maximal effect). In short, it runs like this:
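Human CYP1A2 (20nM) demethylated Luciferin-ME at its Km (100uM) in 100mM KPO4. After 10 min compound preincubation, NADPH regeneration ran the reaction 60 min at room temperature. Luciferin was read by luminescence, normalized to 57 uM furafylline.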

In test [9] the target is Glucocorticoid receptor (Homo sapiens) (UniProt P04150). Kind of test: GR-EFC Redistribution (AID 451; calls by dose curve; note: potency is the fitted concentration of half-maximal effect). As to conditions: CHO-K1 GR-EFC translocation, beta-gal luminescence, 2 h. In short, it runs like this:
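CHO-K1 cells expressing nuclear EA and GR-ED fragments of b-gal; compounds titrated up to 46 uM final, 2 h at 37 C. GR nuclear translocation read as complemented b-gal luminescence after 1 h RT detection.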

Test [10] concerns the target 3',5'-cyclic-AMP phosphodiesterase 4B (Homo sapiens) (UniProt Q07343). As to the kind of experiment: qHTS Assay for Inhibitors of PDE-IV (AID 607; active = well fitted activation curve with a large enough effect in the main read-out, with a control signal flat, not every such curve was filed as active; note: % of control where 0% means no effect). A digest of the protocol: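 Cell-based read-out of cAMP via a modified cyclic nucleotide-gated channel and membrane potential dye (535/590 nm) in HEK293 cells expressing PDE4 endogenously. Compounds tested up to 22.9 uM final; 100 uM RO 20-1724 reference.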

Test [11] deals with Cytochrome P450 3A4 (Homo sapiens) (UniProt P08684). As to the kind of experiment: qHTS Assay for Activators of Cytochrome P450 3A4 (AID 885). Note: nearly all actives have a fitted effect of over 65% in size. A digest of the protocol:
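Signal was normalized against complete inhibition by 57 uM ketoconazole. The reaction used 20nM CYP3A4 with 25uM Luciferin-PPXE, 10-min compound preincubation and a 60-min NADPH-supported step at RT.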

Test [12] in a line: qHTS Assay for Identification of Small Molecule Agonists for Hypoxia Response Element Signaling Pathway (AID 914; active = well fitted activation curve with a large enough effect in the signal ratio, with a control signal flat, not every such curve was filed as active; the % refers to the signal ratio; note: potency is the fitted concentration of half-maximal effect). As to conditions: ME-180 HRE-bla reporter, beta-lactamase ratio, CoCl2, 17 h; activation: hits give high values. In short, it runs like this: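 HRE-bla ME-180 cells, overnight plating in Opti-MEM with 0.5% dialyzed FBS; cpd titration + EC50 CoCl2, 17 h, 37 degrees Celsius; CCF4 2.5 h RT; 460/530 nm ratio; AC50.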

Test [13] has as its target Dual specificity protein kinase CLK4 (Homo sapiens) (UniProt Q9HAZ1). Kind of test: qHTS Assay for Inhibitors of CDC-like Kinase 4 (Kinase-Glo Assay) (AID 1770). Note: % is set by controls: 0 for no effect and ±100 for the full control effect; nearly all actives have a fitted effect of over 65% in size. A digest of the protocol:
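25 nM Clk4 with 100 uM RS repeat peptide and 1 uM ATP (final) in Tris pH7.5, 10 mM MgCl2, 4.5 h at room temperature. Remaining ATP measured by Kinase-Glo luciferase luminescence.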

The target is the same in test [14]. As to the kind of experiment: qHTS Assay for Inhibitors of CDC-like Kinase 4 (ADP-Glo Assay) (AID 1771). Note: % is set by controls: 0 for no effect and ±100 for the full control effect; nearly all actives have a fitted effect of over 70% in size. In short, it runs like this:
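Clk4 (25 nM) was incubated 1 hr at room temperature with 100 uM RS repeat peptide and 1 uM ATP in buffer with 2 mM MgCl2, 0.5 mM EGTA, 2.5 mM DTT. ADP formed was quantified by ADP-Glo luminescence.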

Test [15] deals with Ubiquitin carboxyl-terminal hydrolase 1 (Homo sapiens) (UniProt O94782). As to the kind of experiment: Inhibitors of USP1/UAF1: Pilot qHTS (AID 504865).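 Note: rhodamine fluorescence freed from ubiquitin-rhodamine substrate followed over time; top concentration of the series differs between compounds; % is set by controls: 0 for no effect and ±100 for the full control effect; nearly all actives have a fitted effect of over 35% in size.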 A digest of the protocol: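 USP1/UAF1 complex at 1 nM preincubated 15 min at room temperature with compound, then Ub-Rho substrate added at 150 nM final. Fluorescence (480/540 nm) read kinetically in 50 mM HEPES pH 7.8, 0.5 mM EDTA, 1 mM TCEP, 0.1 mg/ml BSA, 0.01% Tween-20.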

A short description of test [16]: NFAT Signaling Pathway (AID 444; active = well fitted curve in either direction with a large enough effect, not every such curve was filed as active;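 note: carbachol stimulus at about its EC50 of 1 µM final; % is set by controls: 0 for no effect and ±100 for the full control effect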). To be noted: Jurkat NFAT-bla M1, carbachol, beta-lactamase ratio, 5 h; at 7.69 µM (top of the series) unless noted. A digest of the protocol: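 Jurkat cells with NFAT-driven β-lactamase reporter and co-expressed M1 receptor, stimulated with carbachol (final 1 uM, ~EC50), compound titration, 5 h at 37 °C. CCF4 loaded 1 h at RT; 460/530 nm ratio gave %activity and AC50.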

Test [17] can be described thus: Stat Signaling Pathway (AID 446; active = well fitted curve in either direction with a large enough effect, not every such curve was filed as active;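 note: ME-180 cervical cancer cells given 40 pM IL-6 alongside compound; SIE-controlled beta-lactamase reporter measured as 460/530 nm FRET emission ratio; % is set by controls: 0 for no effect and ±100 for the full control effect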). In short, it runs like this: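 Reporter line: ME-180 cervical carcinoma, SIE-beta-lactamase. Treatment: compound with 40 pM IL-6, 5 hrs, 37 C, in low-serum OPTI-MEM with 10 mM HEPES pH 7.3. Detection: 460/530 nm fluorescence.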
In test [18] the target is Glucocorticoid receptor (Homo sapiens) (UniProt P04150). Kind of test: GR-GFP Redistribution (AID 450;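 active = compounds whose dose series gives a full or clear partial fitted curve of increased nuclear translocation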; note: potency is the fitted concentration of half-maximal effect). To be noted: U2OS GR-GFP nuclear translocation, laser cytometry, 2 h.
Test [19] concerns the target Mitogen-activated protein kinase 10 (Mus musculus) (UniProt Q61831). As to the kind of experiment: JNK3 AlphaScreen Assay (AID 530; active = well fitted curve in either direction with a large enough effect, not every such curve was filed as active;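 note: kinase came from lysate of stimulated human HepG2 cells; signal reports phosphorylation of biotinylated GST-cJun 1-79 at Ser73 with 10 µM ATP; % is set by controls: 0 for no effect and ±100 for the full control effect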). A digest of the protocol:
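qHTS format: compounds tested as titrations against IL-1beta/TNF-alpha-activated HepG2 lysate JNK3 with biotin-GST-cJun substrate and 10 uM ATP at room temperature. Loss of anti-phospho-cJun AlphaScreen signal indicates inhibition.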
A general note: Alpha assays give light when donor and acceptor beads are brought close together.

Test [20] deals with Cytochrome P450 3A4 (Homo sapiens) (UniProt P08684). Kind of test: qHTS Assay for Inhibitors and Substrates of Cytochrome P450 3A4 (AID 884). Note: potency is the fitted concentration of half-maximal effect; nearly all actives have a fitted effect of over 50% in size. In short, it runs like this:
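20 nM human CYP3A4 with 25 uM Luciferin-PPXE (at KM) in 200 mM KPO4, preincubated 10 min with compound; NADPH regeneration started a 60 min RT reaction. Luciferin detected by luminescence, normalized to 57 uM ketoconazole as full inhibition.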

Chain of Rap guanine nucleotide exchange factor 4 (Homo sapiens) (Q8WZA2 whole entry, looked up): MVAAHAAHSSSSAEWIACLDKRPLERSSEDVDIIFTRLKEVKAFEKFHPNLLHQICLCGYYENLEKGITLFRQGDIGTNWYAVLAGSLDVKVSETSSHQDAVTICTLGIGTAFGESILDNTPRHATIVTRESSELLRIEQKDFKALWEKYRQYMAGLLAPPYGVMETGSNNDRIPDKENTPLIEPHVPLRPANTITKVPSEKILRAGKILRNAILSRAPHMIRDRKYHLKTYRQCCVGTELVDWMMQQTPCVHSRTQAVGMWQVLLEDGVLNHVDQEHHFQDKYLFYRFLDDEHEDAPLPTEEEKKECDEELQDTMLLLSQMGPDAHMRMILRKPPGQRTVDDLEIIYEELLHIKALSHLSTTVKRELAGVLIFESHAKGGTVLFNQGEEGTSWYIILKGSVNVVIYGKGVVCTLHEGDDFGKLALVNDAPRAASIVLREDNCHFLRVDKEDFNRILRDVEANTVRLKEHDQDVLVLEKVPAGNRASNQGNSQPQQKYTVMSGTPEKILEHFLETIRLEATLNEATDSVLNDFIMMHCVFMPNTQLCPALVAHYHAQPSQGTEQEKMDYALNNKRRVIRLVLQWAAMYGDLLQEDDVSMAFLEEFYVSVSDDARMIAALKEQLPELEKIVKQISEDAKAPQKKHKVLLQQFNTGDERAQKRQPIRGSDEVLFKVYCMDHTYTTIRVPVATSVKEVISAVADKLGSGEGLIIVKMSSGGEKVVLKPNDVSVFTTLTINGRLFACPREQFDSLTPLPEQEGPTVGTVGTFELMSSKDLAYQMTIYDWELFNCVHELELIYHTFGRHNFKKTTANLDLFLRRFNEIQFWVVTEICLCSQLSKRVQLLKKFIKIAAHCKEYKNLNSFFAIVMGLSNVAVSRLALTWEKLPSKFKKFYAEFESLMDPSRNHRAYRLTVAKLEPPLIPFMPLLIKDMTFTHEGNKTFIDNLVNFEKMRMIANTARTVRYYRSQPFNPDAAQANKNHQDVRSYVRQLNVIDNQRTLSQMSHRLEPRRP
Chain of Glucocorticoid receptor (Homo sapiens) (P04150 whole entry, looked up, the tested form may be a part): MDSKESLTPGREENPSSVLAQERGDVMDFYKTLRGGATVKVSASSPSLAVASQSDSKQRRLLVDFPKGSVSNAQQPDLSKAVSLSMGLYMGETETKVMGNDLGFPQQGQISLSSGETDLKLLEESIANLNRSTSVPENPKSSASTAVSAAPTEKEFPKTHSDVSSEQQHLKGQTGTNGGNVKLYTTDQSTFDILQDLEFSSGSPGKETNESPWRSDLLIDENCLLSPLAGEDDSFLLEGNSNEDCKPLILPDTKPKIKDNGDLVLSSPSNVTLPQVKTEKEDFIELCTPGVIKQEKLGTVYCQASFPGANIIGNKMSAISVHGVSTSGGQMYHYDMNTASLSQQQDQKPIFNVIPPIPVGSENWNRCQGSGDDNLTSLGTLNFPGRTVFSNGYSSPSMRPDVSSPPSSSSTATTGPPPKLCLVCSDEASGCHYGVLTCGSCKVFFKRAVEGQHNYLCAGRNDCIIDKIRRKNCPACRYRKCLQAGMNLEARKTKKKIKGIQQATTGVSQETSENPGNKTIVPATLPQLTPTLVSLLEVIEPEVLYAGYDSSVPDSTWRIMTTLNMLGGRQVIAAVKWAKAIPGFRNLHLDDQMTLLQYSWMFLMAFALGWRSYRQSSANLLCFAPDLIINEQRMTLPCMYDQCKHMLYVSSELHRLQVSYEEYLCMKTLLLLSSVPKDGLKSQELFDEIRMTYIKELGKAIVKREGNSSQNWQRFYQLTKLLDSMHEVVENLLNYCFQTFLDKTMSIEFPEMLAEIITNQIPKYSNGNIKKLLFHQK
Chain of Cytochrome P450 3A4 (Homo sapiens) (P08684 whole entry, looked up): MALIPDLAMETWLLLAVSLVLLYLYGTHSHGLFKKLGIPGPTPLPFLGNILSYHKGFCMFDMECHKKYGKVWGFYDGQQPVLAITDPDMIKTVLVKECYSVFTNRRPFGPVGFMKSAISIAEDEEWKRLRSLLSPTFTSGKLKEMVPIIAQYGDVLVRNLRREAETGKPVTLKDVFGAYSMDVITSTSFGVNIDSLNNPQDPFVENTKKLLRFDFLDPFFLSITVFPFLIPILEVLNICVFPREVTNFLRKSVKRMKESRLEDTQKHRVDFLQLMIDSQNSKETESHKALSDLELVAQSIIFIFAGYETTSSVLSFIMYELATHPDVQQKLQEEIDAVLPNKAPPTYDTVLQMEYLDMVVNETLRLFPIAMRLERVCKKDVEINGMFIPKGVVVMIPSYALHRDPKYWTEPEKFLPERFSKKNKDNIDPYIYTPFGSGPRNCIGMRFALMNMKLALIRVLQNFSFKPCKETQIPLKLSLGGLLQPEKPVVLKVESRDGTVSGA
Chain of Rap guanine nucleotide exchange factor 3 (Homo sapiens) (O95398 whole entry, looked up): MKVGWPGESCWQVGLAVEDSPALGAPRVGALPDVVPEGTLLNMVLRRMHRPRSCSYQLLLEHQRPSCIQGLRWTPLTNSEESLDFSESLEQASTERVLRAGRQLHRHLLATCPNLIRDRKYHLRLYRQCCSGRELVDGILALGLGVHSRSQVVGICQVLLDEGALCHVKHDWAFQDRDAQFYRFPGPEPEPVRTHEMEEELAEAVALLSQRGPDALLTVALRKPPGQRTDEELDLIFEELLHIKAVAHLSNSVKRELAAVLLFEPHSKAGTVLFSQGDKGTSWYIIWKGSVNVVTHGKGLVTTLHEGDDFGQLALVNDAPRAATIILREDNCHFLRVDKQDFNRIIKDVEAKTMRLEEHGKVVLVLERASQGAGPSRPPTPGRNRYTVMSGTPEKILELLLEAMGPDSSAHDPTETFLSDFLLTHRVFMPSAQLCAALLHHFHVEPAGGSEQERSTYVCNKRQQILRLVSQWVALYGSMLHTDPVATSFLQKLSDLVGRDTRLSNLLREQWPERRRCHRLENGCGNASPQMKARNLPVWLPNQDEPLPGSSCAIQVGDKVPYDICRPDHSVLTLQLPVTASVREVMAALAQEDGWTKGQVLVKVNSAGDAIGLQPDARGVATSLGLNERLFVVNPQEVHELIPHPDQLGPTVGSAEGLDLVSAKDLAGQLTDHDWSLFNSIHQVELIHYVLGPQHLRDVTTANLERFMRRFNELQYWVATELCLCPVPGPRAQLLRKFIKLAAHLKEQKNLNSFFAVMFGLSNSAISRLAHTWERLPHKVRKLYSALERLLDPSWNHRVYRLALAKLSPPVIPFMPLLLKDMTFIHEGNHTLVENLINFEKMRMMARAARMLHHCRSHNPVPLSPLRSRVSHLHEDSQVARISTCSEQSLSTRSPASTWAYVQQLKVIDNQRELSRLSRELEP
Chain of Cytochrome P450 1A2 (Homo sapiens) (P05177 whole entry, looked up): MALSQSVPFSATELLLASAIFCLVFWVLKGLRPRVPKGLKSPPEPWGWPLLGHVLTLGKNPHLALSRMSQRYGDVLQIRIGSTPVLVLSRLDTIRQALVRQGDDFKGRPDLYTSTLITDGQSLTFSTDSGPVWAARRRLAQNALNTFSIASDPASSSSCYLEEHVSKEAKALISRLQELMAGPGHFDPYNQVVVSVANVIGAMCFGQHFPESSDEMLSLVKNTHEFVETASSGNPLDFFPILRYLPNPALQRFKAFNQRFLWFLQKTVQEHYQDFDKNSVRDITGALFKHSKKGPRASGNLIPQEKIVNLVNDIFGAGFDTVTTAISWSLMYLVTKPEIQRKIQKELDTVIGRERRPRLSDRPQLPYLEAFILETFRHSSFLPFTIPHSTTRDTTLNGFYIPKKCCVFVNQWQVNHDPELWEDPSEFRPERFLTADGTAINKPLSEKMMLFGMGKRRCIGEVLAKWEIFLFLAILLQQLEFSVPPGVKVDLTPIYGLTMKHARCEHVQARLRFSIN
Chain of Lysosomal acid glucosylceramidase (Homo sapiens) (P04062 whole entry, looked up): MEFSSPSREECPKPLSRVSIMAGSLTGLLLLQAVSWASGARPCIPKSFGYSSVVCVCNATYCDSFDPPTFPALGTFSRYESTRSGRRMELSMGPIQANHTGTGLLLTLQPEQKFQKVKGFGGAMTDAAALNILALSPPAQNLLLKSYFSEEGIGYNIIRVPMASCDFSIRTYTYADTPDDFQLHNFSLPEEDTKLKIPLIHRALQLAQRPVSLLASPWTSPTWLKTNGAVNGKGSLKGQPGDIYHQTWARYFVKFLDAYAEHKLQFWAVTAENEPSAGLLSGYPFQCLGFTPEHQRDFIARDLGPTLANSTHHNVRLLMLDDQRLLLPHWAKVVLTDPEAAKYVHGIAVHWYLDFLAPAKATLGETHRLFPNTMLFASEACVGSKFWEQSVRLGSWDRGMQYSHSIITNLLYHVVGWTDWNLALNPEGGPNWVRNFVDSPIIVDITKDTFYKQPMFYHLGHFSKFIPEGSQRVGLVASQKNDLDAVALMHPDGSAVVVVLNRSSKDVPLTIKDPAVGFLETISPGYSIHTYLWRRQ
Chain of Dual specificity protein kinase CLK4 (Homo sapiens) (Q9HAZ1 whole entry, looked up): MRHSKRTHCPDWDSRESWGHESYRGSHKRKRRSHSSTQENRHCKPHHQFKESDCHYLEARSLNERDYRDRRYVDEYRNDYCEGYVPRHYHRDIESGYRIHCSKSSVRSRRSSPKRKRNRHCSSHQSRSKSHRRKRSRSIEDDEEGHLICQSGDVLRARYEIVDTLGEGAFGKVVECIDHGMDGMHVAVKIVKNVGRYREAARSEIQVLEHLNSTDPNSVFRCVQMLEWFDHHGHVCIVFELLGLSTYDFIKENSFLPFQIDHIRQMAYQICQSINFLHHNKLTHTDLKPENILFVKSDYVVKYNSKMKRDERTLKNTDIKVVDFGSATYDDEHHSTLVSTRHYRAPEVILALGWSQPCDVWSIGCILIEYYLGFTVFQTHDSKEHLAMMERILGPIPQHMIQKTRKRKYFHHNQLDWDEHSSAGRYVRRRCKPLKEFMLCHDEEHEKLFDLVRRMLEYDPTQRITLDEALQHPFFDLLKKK

Consider `Nc1ccc(-c2c3ccc(=O)cc-3oc3cc(O)ccc23)cc1C(=O)O`, for which the Potency was 23.1 µM (active) in [1], 50.1 µM (active) in [3], 100 µM (active) in test [4] and 50.1 µM (active) in [6]. For the same compound, the Potency result in test [2] and in [5] was “inactive” in each case.
Turning to `CN1CCN(c2ncc3nc(-c4cccs4)c(=O)n(CCc4ccccc4)c3n2)CC1`, the Potency in test [7] was above 11.4 µM; in test [8] it was 2.51 µM (active); in [9], above 46 µM; in test [12] it was 3.16 µM (active). Moreover, the Potency result in test [10], in [13], in [14], in test [15], in test [2] and in [3] was “inactive” each time. Further, the Potency result in test [4] and in test [5] was “inactive” throughout. Further, the call in test [11] was inactive.
Consider `COc1ccc(Oc2ncc3nc(CCc4ccccc4)c(=O)n(CCC#N)c3n2)cc1`, for which the Potency is above 11.4 µM in [7]; 6.31 µM (active) in test [8]; above 9.22 µM in test [18]; above 46 µM in test [9]; 1.58 µM (active) in [20]. The activity change, negative = inhibition in test [16] is 3.1%. The result in test [17] and in test [11] was inactive. In addition, the Potency entry in [19], in test [10], in test [2], in test [3], in test [4] and in test [5] was “inactive” in each case.
